# Results: PubChem BioAssay (NCATS)
# Results filed as inconclusive are left out. Unmarked numbers belong to inactive results. Calls of active or inactive are those of the source. The call rests on the fitted dose curve; in most records, active means well fitted inhibition curve with a large enough effect; inconclusive means small, poorly fitted or top-dose-only effect; inactive means flat fitted curve, though single readings scatter. Where a SMILES comes first, the peptide text is derived from it. Bridges are numbered along the chain shown (N, C = ends). [ ]: non-standard residue; d: D form. Orn = NCCC[C@H](N)C(=O)O; Mpa = O=C(O)CCS
# Target: Luciferin 4-monooxygenase (Photinus pyralis) (UniProt P08659)
# Sequence (P08659 whole entry, looked up): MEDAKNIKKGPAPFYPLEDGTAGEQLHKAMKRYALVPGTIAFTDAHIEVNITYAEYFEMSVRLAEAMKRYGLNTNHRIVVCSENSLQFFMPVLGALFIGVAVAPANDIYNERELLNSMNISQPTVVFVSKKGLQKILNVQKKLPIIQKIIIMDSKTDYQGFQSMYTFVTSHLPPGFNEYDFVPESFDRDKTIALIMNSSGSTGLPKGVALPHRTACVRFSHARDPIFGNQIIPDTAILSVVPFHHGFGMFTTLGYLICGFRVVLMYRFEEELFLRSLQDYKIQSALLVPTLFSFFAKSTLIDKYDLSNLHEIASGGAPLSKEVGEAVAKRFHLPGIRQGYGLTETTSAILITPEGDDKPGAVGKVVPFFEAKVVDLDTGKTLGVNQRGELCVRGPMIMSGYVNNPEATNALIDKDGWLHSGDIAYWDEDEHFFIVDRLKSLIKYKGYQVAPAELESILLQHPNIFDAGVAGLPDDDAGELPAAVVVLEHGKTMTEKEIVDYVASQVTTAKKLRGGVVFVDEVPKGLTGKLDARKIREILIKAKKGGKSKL
# Assay: Biochemical firefly luciferase enzyme assay for NPC (AID 624030); further: nearly all actives have a fitted effect of over 70% in size;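 on activity change, negative = inhibition: 0% = DMSO and -100% = full luciferase inhibition by PTC124 control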
# Details: purified P. pyralis luciferase, luminescence, 5 min; series mostly up to 58.6 µM; activity change, negative = inhibition: at the top concentration
# From the text: Charcot-Marie-Tooth-Association [CMTA] National Center for Advancing Translational Sciences [NCATS] Charcot-Marie-Tooth (CMT) disease was first characterized by Jean-Martin Charcot and Pierre Marie in France and, independently, by Howard Henry Tooth in England in 1886. CMT is one of the most common inherited neurological diseases, affecting approximately 1 in 2,500 Americans. […] The most prevalent type of CMT is known as CMT1A and caused by a duplication of the PMP22 gene which leads to over-expression of this protein. PMP22 is a glycosylated intrinsic membrane protein accounting for 2-5% of the myelin protein content, and its over-expression results in demyelination and subsequently axonal loss. A pair of cellular transcription-based assays was developed in the S16 rat Schwann cell lines (Hai, M., et al., 2002) stably transfected with orthogonal reporters - firefly luciferase (Fluc) and beta-lactamase (beta-Lac) - whose expression is driven by an intronic regulatory element of the PMP22 gene (Jones, E.A., et al., 2011) to recapitulate endogenous expression of PMP22. A comprehensive library of approved drugs, the NCGC Pharmaceutical Collection (Huang, R., et al., 2011), was screened in the cross-validating platform of the orthogonal reporter assays to identify drug modulators inhibitory towards PMP22 expression. A set of counter-screens was devised to address non-specific activity of the library. An ATP-dependent CellTiter-Glo assay (developed by Promega Corp) was utilized to control cell viability. In addition, biochemical Fluc enzyme assay was performed to assess direct inhibition of the Fluc enzymatic activity. References Hai, M., Muja, N., DeVries, G.H., Quarles, R.H. and Patel, P.I. Comparative analysis of Schwann cell lines as model systems for myelin gene transcription studies. J Neurosci Res, 2002. 69(4): pp 497-508 Huang, R., Southall, N., Wang, Y., Yasgar A., Shinn P., Jadhav, A. , Nguyen, D.-T. and Austin, C.P., The NCGC pharmaceutical collection: a comprehensive resource of clinically approved drugs enabling repurposing and chemical genomics. Sci Transl Med, 2011. 3(80): p. 80ps16.
# Compounds were transferred to the plates in 23nl, and one microliter/well luciferase enzyme-buffer solution (10 nM P. pyralis luciferase and 50 mM Tris Acetate final concentrations) was dispensed yielding a final reaction volume of […]. Luciferase luminescence was measured by a ViewLux plate reader within 5 minutes of enzyme-buffer addition. The % activity was determined by normalizing to the average readings of PTC124 (a positive control) relative to DMSO (0% Activity). The concentration-effect curves were then classified based on curve quality (r2), response magnitude and degree of measured activity.
# Potency means the concentration at half of the fitted maximal effect.
Compound,"activity change, negative = inhibition",Potency
NC(=O)C[C@@H](N)C(=O)O,-0.0814%,–
CN(C)CCOc1ccccc1Cc1ccccc1 (tested in a mixture with another compound),-3.53%,–
C=Cc1ccccc1,-2.93%,–
CCOC(=O)[C@H](CCc1ccccc1)N[C@H]1CCCN2CCC[C@@H](C(=O)O)N2C1=O,-3.53%,–
CC1=C(C(=O)OCCN(Cc2ccccc2)c2ccccc2)C(c2cccc([N+](=O)[O-])c2)C(P2(=O)OCC(C)(C)CO2)=C(C)N1 (stereo not given),-4.84%,–
O=P(O)(O)C(O)(Cc1cnc2ccccn12)P(=O)(O)O,-1.79%,–
CN1CCN(C2=Nc3ccccc3Cc3ccccc32)CC1,-1.43%,–
O=C(O)c1cccc(/C=C2/C[C@@H]3[C@@H](/C=C/[C@@H](O)C4CCCCC4)[C@H](O)C[C@@H]3O2)c1,-3.56%,–
CCCCCCCCCCCCCCCC(=O)OC/C=C(C)/C=C/C=C(C)/C=C/C1=C(C)CCCC1(C)C,-1.07%,–
CN1CCN(CCCN2c3ccccc3Sc3ccccc32)CC1,4.94%,–
O=[N+]([O-])c1ccc(Oc2ccc(N=C=S)cc2)cc1,-9.39%,–
CNC[C@@H]1CC[C@@H](N)[C@@H](O[C@H]2[C@H](O)[C@@H](O[C@H]3OC[C@](C)(O)[C@H](NC)[C@H]3O)[C@H](N)C[C@@H]2N)O1,10.5%,–
c1ccc2c(CCC3CCNCC3)c[nH]c2c1,2.1%,–
COc1cc2c(c(OC)c1OC)-c1c(cc3c(c1OC)OCO3)C[C@@H](C)[C@](C)(O)C2,-5.87%,–
COc1ccc(C(=O)Nc2ccccc2CCC2CCCCN2C)cc1 (stereo not given),-0.689%,–
NCCCC(=O)O,2.72%,–
Nc1c(CC(=O)O)cccc1C(=O)c1ccccc1,–,inactive
CCOC(=O)Nc1ccc2c(c1)N(C(=O)CN(C)C)c1ccccc1CC2,-4.43% [at 123 µM],–
CCCC(CCC)C(N)=O,-1.75%,–
CC1(S(=O)(=O)O)CC(=O)c2ccccc2C1=O (stereo not given),-12.9%,–

Compound,"activity change, negative = inhibition",Potency
CCCCCCCC/C=C\CCCCCCCC(=O)OC[C@@H](O)[C@H]1OC[C@H](O)[C@H]1O,0.0376%,–
CN[C@H]1CC[C@@H](c2ccc(Cl)c(Cl)c2)c2ccccc21,12.7%,–
O=C(OCCO)c1ccccc1O,-1.06%,–
C[C@H](/C=C/[C@H](C)C(C)(C)O)[C@H]1CC[C@H]2/C(=C/C=C3C[C@@H](O)C[C@H](O)C3)CCC[C@]12C,3.32%,–
CCOc1ccc(N=C(C)Nc2ccc(OCC)cc2)cc1,1.3%,–
CCOC(=O)Cc1cccc(-c2cc(CCCCCCc3ccc(O[C@H]4O[C@H](COC(C)=O)[C@@H](OC(C)=O)[C@H](OC(C)=O)[C@@H]4OC(C)=O)c(-c4cccc(CC(=O)OCC)c4)c3)ccc2O[C@H]2O[C@H](COC(C)=O)[C@@H](OC(C)=O)[C@H](OC(C)=O)[C@@H]2OC(C)=O)c1,0.983%,–
Cn1nnnc1SCC1=C(C(=O)O)N2C(=O)[C@@H](NC(=O)[C@H](OC=O)c3ccccc3)[C@H]2SC1,-18.1%,–
NCCCNCCCCNC(=O)C(O)NC(=O)CCCCCCN=C(N)N (stereo not given),9.86%,–
Cc1ccc(/C(=C\CN2CCCC2)c2cccc(/C=C/C(=O)O)n2)cc1,-3.86%,–
CCC(=O)O,-5.7%,–
O=S(O)CNc1ccc(S(=O)(=O)c2ccc(NCS(=O)O)cc2)cc1,-4.49%,–
CCOC(=O)COc1ccc2c(C)c(CCN(CC)CC)c(=O)oc2c1,1.49%,–
NCCCC[C@H](NC(=O)[C@@H]1CCCN1C(=O)[C@@H]1CSSC[C@H](NC(=O)CNC(=O)CNC(=O)CN)C(=O)N[C@@H](Cc2ccc(O)cc2)C(=O)N[C@@H](Cc2ccccc2)C(=O)N[C@@H](CCC(N)=O)C(=O)N[C@@H](CC(N)=O)C(=O)N1)C(=O)NCC(N)=O (H-GGGCYFQNCPKG-NH2; disulfide 4-9),1.01%,–
CCN(CC)CCOC(=O)c1ccc(N)cc1Cl,-4.24%,–
CCOc1ccc(C[C@H]2NC(=O)CCSSC[C@@H](C(=O)N3CCC[C@H]3C(=O)N[C@@H](CCCN)C(=O)NCC(N)=O)NC(=O)[C@H](CC(N)=O)NC(=O)[C@H]([C@@H](C)O)NC(=O)[C@H]([C@@H](C)CC)NC2=O)cc1 ([Mpa][dY](Et)ITNCP[Orn]G-NH2; disulfide 1-6),-1.09%,–
CC(CN(C)C)CN1c2ccccc2S(=O)(=O)c2ccccc21 (stereo not given),-0.391%,–
Cc1cc(Nc2ccccc2C(=O)O)ccc1Cl,–,16.1 µM (active)
CCN(CC)c1ccc(N=Nc2ccc(S(=O)(=O)N(C)C)cc2)c(S(=O)(=O)NCC[n+]2ccccc2)c1,-7.09%,–
O=S(O)CO,-8.67%,–
CCCOc1ccc2nc(NC(=O)OC)sc2c1,–,1.14 µM (active)
